The source of these data is the supplement of paper PMC10811239.

For this assay, the system named is LEGO organoid PTN (PTEN-/-; TP53-/-; NF1-/-). In words: bioluminescence (viable cell) signal fold change after vs before treatment, normalised to DMSO (ratio); higher = more tumour cell growth / less inhibition. The following applies: 10 µM; treatment time 6 days. The protocol: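 Luc2-labelled iPSC-derived glioblastoma-like organoids (LEGOs, genotypes PT = PTEN-/-;TP53-/-, PTCC = plus CDKN2A/B-/-, PTN = plus NF1-/-) were treated with 10 uM drug for 6 days (applied every other day) at 37 C. Bioluminescence imaging was done before treatment and 2 days after the last dose. BLI signals were normalised to the DMSO control on the same day and then to the pre-treatment signal (N=3).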
For `O=C1CCC(N2C(=O)c3ccccc3C2=O)C(=O)N1` (stereo unspecified) [Thalidomide], the bioluminescence was 1.38. With `CC(=O)Oc1ccccc1C(=O)O` [Aspirin] the figure was 0.737. Take `O=C1NC(=O)C(c2ccccc2)(c2ccccc2)N1` [Phenytoin]: the bioluminescence was 1.39.

For the compound `CC(=O)Nc1nnc(S(N)(=O)=O)s1` [Acetazolamide], the bioluminescence worked out at 2.04. The result for `CN[C@H](CC(C)C)C(=O)N[C@H]1C(=O)N[C@@H](CC(N)=O)C(=O)N[C@H]2C(=O)N[C@H]3C(=O)N[C@H](C(=O)N[C@H](C(=O)O)c4cc(O)cc(O)c4-c4cc3ccc4O)[C@H](O)c3ccc(c(Cl)c3)Oc3cc2cc(c3O[C@@H]2O[C@H](CO)[C@@H](O)[C@H](O)[C@H]2O[C@H]2C[C@](C)(N)[C@H](O)[C@H](C)O2)Oc2ccc(cc2Cl)[C@H]1O` [Vancomycin] reads 0.868; that for `C[C@@H]1O[C@@H]1P(=O)(O)O.NC(CO)(CO)CO` [Fosfomycin Tromethamine], 0.813.
